From PubChem
Hits are enriched below; roughly 3.4% of the tested compounds scored in any of these assays.
TEAD-YAP inh: TEAD-YAP interaction inhibition. HEK-TIYL cells, TEAD-Gal4/YAP UAS-luciferase luminescence. inhibition, % at 9.12 µM. actives 1.4% (n = 640,000). AID 1259422; in the data active = inhibition above about 32%;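 note: 0% = median of test compound wells and 100% = reference inhibitor wells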
FBW7 activator: activators of human E3 ligase FBW7; Q969H0; AlphaScreen FBW7–phospho-cyclin E peptide binding, activator screen; normalized activity (activation), % at 26.1 µM; actives 0.13% (n = 650,000); AID 1259310; in the data active = normalized activity above about 1.9%;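 note: purified mutant Fbw7 with reduced substrate affinity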
GPR151 activ: activators of human GPR151; Q8TDV0; activation, % at 11.2 µM; AID 1508602; actives 1% (n = 650,000); PathHunter beta-arrestin GPR151 cells, luminescence; in the data active = activation above about 4.9%;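 note: 0% = median of compound wells and 100% = cells with positive control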
MITF primary: inhibitors of human MITF; inhibition, % at 2.6 µM; AlphaScreen MITF homodimerization, bead proximity signal; actives 0.91% (n = 650,000); in the data active = inhibition above about 50%;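 note: 0% = vehicle wells with protein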
GPR151 confirm: confirmation of human GPR151 activators | shares compounds with GPR151 activ | GPR151 PathHunter beta-arrestin cells, luminescence, 90 min; % of EA-reagent control over plate median | activation, % at 11.2 µM | 6,700 tested, under 10 active | AID 1508609;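 active = mean percent activation across replicates above the confirmation screen cutoff of 4.91%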
GPR119 ag: GPR119 activation, counter-screen for GPR151 activators. shares compounds with GPR151 activ. actives 0.3% (n = 6,700). activation, % at 11.2 µM. GPR119 PathHunter beta-arrestin cells, luminescence, 90 min; 0 = compound-well median, 100 = enzyme-acceptor control;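 active = mean percent activation in the counterscreen above 29.09%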;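 note: counterscreen on off-target GPR119 to flag nonselective hits from the GPR151 activator screen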
Target sequence (Q8TDV5 whole entry, looked up): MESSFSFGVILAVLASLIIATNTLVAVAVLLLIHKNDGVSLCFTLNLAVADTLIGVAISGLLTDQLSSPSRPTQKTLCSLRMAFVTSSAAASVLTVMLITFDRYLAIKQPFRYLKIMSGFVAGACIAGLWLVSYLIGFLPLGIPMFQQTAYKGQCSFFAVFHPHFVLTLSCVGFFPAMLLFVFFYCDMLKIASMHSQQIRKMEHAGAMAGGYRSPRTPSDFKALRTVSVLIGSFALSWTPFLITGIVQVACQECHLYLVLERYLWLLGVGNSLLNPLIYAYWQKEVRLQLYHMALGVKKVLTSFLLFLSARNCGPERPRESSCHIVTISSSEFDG
Starred values were filed as active, the others as inactive; ! = repeats disagree.

Cc1ccc(C)n1CCN1CCN(S(=O)(=O)c2ccccc2)CC1 was read as TEAD-YAP inh 5.0, FBW7 activator -0.4, GPR151 activ 5.1*, MITF primary -33.5, GPR151 confirm 0.1 and GPR119 ag -3.1.
For CC(=O)c1ccc(NC(=O)Nc2ccc(CC(=O)O)cc2)cc1 the results were TEAD-YAP inh -3.2, FBW7 activator 0.1, GPR151 activ 6.6*, MITF primary -3.3, GPR151 confirm 0.4 and GPR119 ag 8.7.
Screening CC(C)OC(=O)c1ccc(SCC2CCCO2)c([N+](=O)[O-])c1 (centres undefined) returned TEAD-YAP inh -25.0, FBW7 activator -0.3, GPR151 activ 9.0*, MITF primary -2.0, GPR151 confirm -0.3 and GPR119 ag -7.4.
CN(C)C(CNCC(=O)Nc1ccc2c(c1)CCC2)c1ccccc1 (centres undefined) was read as TEAD-YAP inh -1.9, FBW7 activator -0.4, GPR151 activ -1.5 and MITF primary 45.9.
For COc1ccc(Nc2cc(-c3cncc(Br)c3)nc(C)n2)cc1 the results were TEAD-YAP inh -92.6, FBW7 activator 0.0, GPR151 activ 0.9 and MITF primary 3.9.
`CCOc1ccc(NC(=O)C2C3C=CC4(O3)C2C(=O)N(C2CCCCC2C)C4C(=O)NC2CCCCC2)cc1` (centres undefined) gave TEAD-YAP inh 19.2, FBW7 activator 0.4, GPR151 activ -1.7 and MITF primary 3.6.
`CC(C)Oc1ccc(CNC(=O)C2CCCN2c2nnc(N3CCCC3=O)s2)cc1` (centres undefined) gave TEAD-YAP inh -3.3, FBW7 activator 0.8, GPR151 activ -1.7 and MITF primary 15.5.
For CCc1nnc(NS(=O)(=O)c2ccc(NC(=O)CN3C(=O)c4ccccc4C3=O)cc2)s1 the results were TEAD-YAP inh 2.0, FBW7 activator -0.1, GPR151 activ 7.4*, MITF primary -5.1, GPR151 confirm 0.7 and GPR119 ag 13.9.
For CCCc1cc(=O)[nH]c(SCC(=O)N2CCN(c3ccccc3OC)CC2)n1 the results were TEAD-YAP inh 7.2, FBW7 activator 0.3, GPR151 activ 6.7*, MITF primary 2.7, GPR151 confirm -0.7 and GPR119 ag -9.0.
`CCn1c(C(=O)O)c(CC(=O)Nc2cc(Cl)ccc2OC)c2ccccc21` gave TEAD-YAP inh 1.9, FBW7 activator -0.1, GPR151 activ 5.4*, MITF primary -1.0, GPR151 confirm -1.0 and GPR119 ag -11.5.
Screening Cc1ccc(N2CC(NC(=O)Nc3ncccc3C)CC2=O)cc1 (centres undefined) returned TEAD-YAP inh 2.8, FBW7 activator 0.1, GPR151 activ 5.9*, MITF primary -4.8, GPR151 confirm 0.5 and GPR119 ag 2.2.
Cc1ccc(C2Oc3ccccc3C3=C2C(c2cccnc2)n2nnnc2N3)cc1 (centres undefined) was read as TEAD-YAP inh -1.3, FBW7 activator 0.0, GPR151 activ -1.9 and MITF primary -3.3.
For Cc1ccc(N2C(=O)CN(S(C)(=O)=O)CC2(C)C(=O)NC2CCCCC2)cc1C (centres undefined) the results were TEAD-YAP inh 0.9, FBW7 activator -0.2, GPR151 activ 5.1*, MITF primary 2.5, GPR151 confirm 0.8 and GPR119 ag -9.1.
COc1ccc(NC(=O)C2C3CCC(C3=C(C)C)C2C(=O)O)cc1 (centres undefined) was read as TEAD-YAP inh -5.0, FBW7 activator -0.1, GPR151 activ 5.5*, MITF primary -5.5, GPR151 confirm 1.8 and GPR119 ag 20.6.
Screening O=C(COc1ccc(Cl)cc1)NCc1cc(-c2cccs2)on1 returned TEAD-YAP inh 10.7, FBW7 activator 0.3, GPR151 activ 5.2*, MITF primary -1.2, GPR151 confirm -1.3 and GPR119 ag -14.1.
For O=C(NCc1ccc(F)cc1)c1ccc2nc(-c3cccs3)c(-c3cccs3)nc2c1 the results were TEAD-YAP inh 11.4, FBW7 activator -0.1, GPR151 activ 4.9*, MITF primary 1.7, GPR151 confirm 0.0 and GPR119 ag 3.0.
Cn1cc(-c2cnc3c(n2)[nH]c(=O)n3CC2CC2)cn1 was read as TEAD-YAP inh 5.1, FBW7 activator 0.2, GPR151 activ 7.7*, MITF primary 21.8, GPR151 confirm 0.7 and GPR119 ag 7.8.
Screening O=C(COc1ccc(F)cc1F)Nc1ccc(F)cc1 returned TEAD-YAP inh -42.6, FBW7 activator 0.2, GPR151 activ -1.6 and MITF primary 9.0.
N#CCn1c(=O)n(Cc2ccccc2)c(=O)c2ccccc21 was read as TEAD-YAP inh -4.3, FBW7 activator 0.7, GPR151 activ -0.9 and MITF primary 3.2.
Screening Cc1cc(O)c2c(c1)C(=O)c1cccc(O)c1C2=O returned TEAD-YAP inh -2.5, FBW7 activator -0.3, GPR151 activ 0.0 and MITF primary 15.4.
For CC1=CC(C)(C)N2C(=O)C(=O)c3cc(OS(=O)(=O)c4ccc(C)cc4)cc1c32 the results were TEAD-YAP inh 12.2, FBW7 activator -0.6, GPR151 activ -0.3 and MITF primary 31.6.
For COc1ccc(-c2cn3c4c(=O)n(C)c(=O)n(C)c4nc3n2-c2ccc(OC)cc2)cc1 the results were TEAD-YAP inh -5.7, FBW7 activator -0.1, GPR151 activ 1.3 and MITF primary -1.7.
For NC(=O)C1(N2CCCCC2)CCN(C(=S)Nc2ccc(F)cc2)CC1 the results were TEAD-YAP inh 13.3, FBW7 activator 0.1, GPR151 activ -0.9 and MITF primary 1.9.
For COc1ccc(Cl)cc1NC(=O)CN(C)CC(=O)Nc1ccc(Br)cc1 the results were TEAD-YAP inh 4.7, FBW7 activator -0.1, GPR151 activ 7.5*, MITF primary 6.4, GPR151 confirm 0.6 and GPR119 ag 1.3.
Screening Cc1cccc(N(Cc2c(F)cccc2Cl)S(C)(=O)=O)c1 returned TEAD-YAP inh 6.4, FBW7 activator 0.7, GPR151 activ 6.9*, MITF primary 4.5, GPR151 confirm -0.6 and GPR119 ag -14.0.
`COc1ccccc1C(=O)OCC(=O)Nc1ccc(C#N)cc1` gave TEAD-YAP inh -8.8, FBW7 activator 0.4, GPR151 activ 6.1*, MITF primary 16.6, GPR151 confirm 1.4 and GPR119 ag 1.1.
Screening Cc1ccc(NC(=O)c2cccc(I)c2)cc1[N+](=O)[O-] returned TEAD-YAP inh -24.0, FBW7 activator 0.0, GPR151 activ 4.9*, MITF primary -14.7, GPR151 confirm 1.0 and GPR119 ag -6.6.
`CCN(CC)CCN1C(=O)c2ccccc2NC1c1ccc2c(c1)OCO2` (centres undefined) gave TEAD-YAP inh 3.3, FBW7 activator 0.0, GPR151 activ 5.3*, MITF primary 7.7, GPR151 confirm -0.3 and GPR119 ag 10.5.
